Measurements from PMC8384837, “Expanding the binding specificity for RNA recognition by a PUF domain”.

How the values were obtained:
Assay in all cases: yeast three-hybrid, YBZ-1, SC-Leu-His + 0.5 mM 3-AT, 4 days
Conditions in all cases: tags: N-Gal4 AD-HA kept; label: inside an RPR1-promoter hybrid RNA with tandem MS2 sites; ssRNA
[1] = molecular target: PUM1 PUF domain R3-CRS (Homo sapiens, UniProt Q14671 828-1176, Q939S)
Method in brief: (§1)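 Pumilio-1 PUF domain libraries, randomized at the three base-contacting residues of each repeat, were co-expressed with matching RNA elements from a centromeric plasmid in strain YBZ-1, which carries a LexA–MS2 coat fusion and a HIS3 reporter. Transformants grew for four days on SC-Leu (input) or on SC-Leu-His + 0.5 mM 3-AT (selection), and the repeat regions were PCR-amplified and Illumina-sequenced. The interaction score is the log change in variant frequency from input to selection. That logarithm is base 2, with a pseudocount of 1 where a variant was absent.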

[2] = molecular target: PUM1 PUF domain R5-RNP (Homo sapiens, UniProt Q14671 828-1176, C1007R;R1008N;Q1011P)
Method in brief: as §1

[3] = molecular target: PUM1 PUF domain R5-KPM (Homo sapiens, UniProt Q14671 828-1176, C1007K;R1008P;Q1011M)
Method in brief: as §1

[4] = molecular target: PUM1 PUF domain R2-LLL (Homo sapiens, UniProt Q14671 828-1176, N899L;Y900L;Q903L)
Method in brief: as §1

[5] = molecular target: PUM1 PUF domain R1-KRG (Homo sapiens, UniProt Q14671 828-1176, S863K;Q867G)
Method in brief: as §1

[6] = molecular target: PUM1 PUF domain R1-QRK (Homo sapiens, UniProt Q14671 828-1176, S863Q;Q867K)
Method in brief: as §1

[7] = molecular target: PUM1 PUF domain R4-DHM (Homo sapiens, UniProt Q14671 828-1176, N971D;Q975M)
Method in brief: as §1

[8] = molecular target: PUM1 PUF domain R3-GCF (Homo sapiens, UniProt Q14671 828-1176, C935G;R936C;Q939F)
Method in brief: as §1

[9] = molecular target: PUM1 PUF domain R3-TGQ (Homo sapiens, UniProt Q14671 828-1176, C935T;R936G)
Method in brief: as §1

[10] = molecular target: PUM1 PUF domain R8-AWR (Homo sapiens, UniProt Q14671 828-1176, N1122A;Y1123W;Q1126R)
Method in brief: as §1

Sequence of PUM1 PUF domain R3-CRS (Q14671 828-1176 Q939S): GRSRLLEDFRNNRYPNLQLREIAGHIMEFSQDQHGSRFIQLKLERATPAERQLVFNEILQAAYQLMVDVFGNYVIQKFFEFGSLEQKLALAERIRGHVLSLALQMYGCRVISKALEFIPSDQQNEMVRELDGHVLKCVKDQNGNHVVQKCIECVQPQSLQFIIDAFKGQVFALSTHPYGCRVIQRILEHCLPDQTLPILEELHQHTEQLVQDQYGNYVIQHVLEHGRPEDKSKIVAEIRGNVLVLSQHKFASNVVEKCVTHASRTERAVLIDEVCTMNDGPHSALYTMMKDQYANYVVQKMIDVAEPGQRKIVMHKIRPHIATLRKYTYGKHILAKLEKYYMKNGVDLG
Sequence of PUM1 PUF domain R1-KRG (Q14671 828-1176 S863K/Q867G): as the sequence (Q14671 828-1176 Q939S) above, with S36K, Q40G, S112Q counted along it
Sequence of PUM1 PUF domain R8-AWR (Q14671 828-1176 N1122A/Y1123W/Q1126R): as the sequence (Q14671 828-1176 Q939S) above, with S112Q, N295A, Y296W, Q299R counted along it
Sequence of PUM1 PUF domain R5-KPM (Q14671 828-1176 C1007K/R1008P/Q1011M): as the sequence (Q14671 828-1176 Q939S) above, with S112Q, C180K, R181P, Q184M counted along it
Sequence of PUM1 PUF domain R5-RNP (Q14671 828-1176 C1007R/R1008N/Q1011P): as the sequence (Q14671 828-1176 Q939S) above, with S112Q, C180R, R181N, Q184P counted along it
Sequence of PUM1 PUF domain R3-TGQ (Q14671 828-1176 C935T/R936G): as the sequence (Q14671 828-1176 Q939S) above, with C108T, R109G, S112Q counted along it
Sequence of PUM1 PUF domain R1-QRK (Q14671 828-1176 S863Q/Q867K): as the sequence (Q14671 828-1176 Q939S) above, with S36Q, Q40K, S112Q counted along it
Sequence of PUM1 PUF domain R3-GCF (Q14671 828-1176 C935G/R936C/Q939F): as the sequence (Q14671 828-1176 Q939S) above, with C108G, R109C, S112F counted along it
Sequence of PUM1 PUF domain R4-DHM (Q14671 828-1176 N971D/Q975M): as the sequence (Q14671 828-1176 Q939S) above, with S112Q, N144D, Q148M counted along it
Sequence of PUM1 PUF domain R2-LLL (Q14671 828-1176 N899L/Y900L/Q903L): as the sequence (Q14671 828-1176 Q939S) above, with N72L, Y73L, Q76L, S112Q counted along it

GGCUAGAACUAGUGGAUCCCCCGGCGCCCGGCGGCUCGAGCCCGGGUAAGUGUAAUUAGUCUGCAUGCCGCCGGGCGCCAUGCCUGCAGGUCGACUCUAGAAAACAUG
binding signal [1]: 0.43 log2 enrichment (interaction score)

GGCUAGAACUAGUGGAUCCCCCGGCGCCCGGCGGCUCGAGCCCGGGUAAGUGUUAAUAGUCUGCAUGCCGCCGGGCGCCAUGCCUGCAGGUCGACUCUAGAAAACAUG
binding signal [2]: 2.93 log2 enrichment (interaction score) | binding signal [3]: 3.06 log2 enrichment (interaction score)

GGCUAGAACUAGUGGAUCCCCCGGCGCCCGGCGGCUCGAGCCCGGGUAAGUGUAAAGAGUCUGCAUGCCGCCGGGCGCCAUGCCUGCAGGUCGACUCUAGAAAACAUG
binding signal [4]: 3.06 log2 enrichment (interaction score)

GGCUAGAACUAGUGGAUCCCCCGGCGCCCGGCGGCUCGAGCCCGGGUAAGUGUAAAUCGUCUGCAUGCCGCCGGGCGCCAUGCCUGCAGGUCGACUCUAGAAAACAUG
binding signal [5]: 2.86 log2 enrichment (interaction score) | binding signal [6]: 4.66 log2 enrichment (interaction score)

GGCUAGAACUAGUGGAUCCCCCGGCGCCCGGCGGCUCGAGCCCGGGUAAGUGUAAAUAGUCUGCAUGCCGCCGGGCGCCAUGCCUGCAGGUCGACUCUAGAAAACAUG
binding signal [1]: 3.28 log2 enrichment (interaction score) | binding signal [7]: 5.71 log2 enrichment (interaction score) | binding signal [8]: 3.59 log2 enrichment (interaction score) | binding signal [9]: 4.55 log2 enrichment (interaction score) | binding signal [10]: 4.49 log2 enrichment (interaction score)

GGCUAGAACUAGUGGAUCCCCCGGCGCCCGGCGGCUCGAGCCCGGGUAAGCGUAAAUAGUCUGCAUGCCGCCGGGCGCCAUGCCUGCAGGUCGACUCUAGAAAACAUG
binding signal [10]: 4.57 log2 enrichment (interaction score)

GGCUAGAACUAGUGGAUCCCCCGGCGCCCGGCGGCUCGAGCCCGGGUAAGUGUAAAUUGUCUGCAUGCCGCCGGGCGCCAUGCCUGCAGGUCGACUCUAGAAAACAUG
binding signal [5]: 1.23 log2 enrichment (interaction score)

GGCUAGAACUAGUGGAUCCCCCGGCGCCCGGCGGCUCGAGCCCGGGUAAGUGUAAGUAGUCUGCAUGCCGCCGGGCGCCAUGCCUGCAGGUCGACUCUAGAAAACAUG
binding signal [1]: 2.6 log2 enrichment (interaction score)
